Shown are actives, neighbours in structure and some others; about 3.6% of the full set was active somewhere.
mHTT-CaM PPI inh: inhibitors of human mutant huntingtin-calmodulin interaction. AID 1671202. 190,000 tested, 3.6% active. AlphaScreen His-mHTT/GST-CaM binding, luminescence. inhibition, % at 15 µM. P42858;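 note: 0% = both proteins with DMSO and 100% = one protein alone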
Target sequence (P42858 whole entry, looked up, stated change not applied): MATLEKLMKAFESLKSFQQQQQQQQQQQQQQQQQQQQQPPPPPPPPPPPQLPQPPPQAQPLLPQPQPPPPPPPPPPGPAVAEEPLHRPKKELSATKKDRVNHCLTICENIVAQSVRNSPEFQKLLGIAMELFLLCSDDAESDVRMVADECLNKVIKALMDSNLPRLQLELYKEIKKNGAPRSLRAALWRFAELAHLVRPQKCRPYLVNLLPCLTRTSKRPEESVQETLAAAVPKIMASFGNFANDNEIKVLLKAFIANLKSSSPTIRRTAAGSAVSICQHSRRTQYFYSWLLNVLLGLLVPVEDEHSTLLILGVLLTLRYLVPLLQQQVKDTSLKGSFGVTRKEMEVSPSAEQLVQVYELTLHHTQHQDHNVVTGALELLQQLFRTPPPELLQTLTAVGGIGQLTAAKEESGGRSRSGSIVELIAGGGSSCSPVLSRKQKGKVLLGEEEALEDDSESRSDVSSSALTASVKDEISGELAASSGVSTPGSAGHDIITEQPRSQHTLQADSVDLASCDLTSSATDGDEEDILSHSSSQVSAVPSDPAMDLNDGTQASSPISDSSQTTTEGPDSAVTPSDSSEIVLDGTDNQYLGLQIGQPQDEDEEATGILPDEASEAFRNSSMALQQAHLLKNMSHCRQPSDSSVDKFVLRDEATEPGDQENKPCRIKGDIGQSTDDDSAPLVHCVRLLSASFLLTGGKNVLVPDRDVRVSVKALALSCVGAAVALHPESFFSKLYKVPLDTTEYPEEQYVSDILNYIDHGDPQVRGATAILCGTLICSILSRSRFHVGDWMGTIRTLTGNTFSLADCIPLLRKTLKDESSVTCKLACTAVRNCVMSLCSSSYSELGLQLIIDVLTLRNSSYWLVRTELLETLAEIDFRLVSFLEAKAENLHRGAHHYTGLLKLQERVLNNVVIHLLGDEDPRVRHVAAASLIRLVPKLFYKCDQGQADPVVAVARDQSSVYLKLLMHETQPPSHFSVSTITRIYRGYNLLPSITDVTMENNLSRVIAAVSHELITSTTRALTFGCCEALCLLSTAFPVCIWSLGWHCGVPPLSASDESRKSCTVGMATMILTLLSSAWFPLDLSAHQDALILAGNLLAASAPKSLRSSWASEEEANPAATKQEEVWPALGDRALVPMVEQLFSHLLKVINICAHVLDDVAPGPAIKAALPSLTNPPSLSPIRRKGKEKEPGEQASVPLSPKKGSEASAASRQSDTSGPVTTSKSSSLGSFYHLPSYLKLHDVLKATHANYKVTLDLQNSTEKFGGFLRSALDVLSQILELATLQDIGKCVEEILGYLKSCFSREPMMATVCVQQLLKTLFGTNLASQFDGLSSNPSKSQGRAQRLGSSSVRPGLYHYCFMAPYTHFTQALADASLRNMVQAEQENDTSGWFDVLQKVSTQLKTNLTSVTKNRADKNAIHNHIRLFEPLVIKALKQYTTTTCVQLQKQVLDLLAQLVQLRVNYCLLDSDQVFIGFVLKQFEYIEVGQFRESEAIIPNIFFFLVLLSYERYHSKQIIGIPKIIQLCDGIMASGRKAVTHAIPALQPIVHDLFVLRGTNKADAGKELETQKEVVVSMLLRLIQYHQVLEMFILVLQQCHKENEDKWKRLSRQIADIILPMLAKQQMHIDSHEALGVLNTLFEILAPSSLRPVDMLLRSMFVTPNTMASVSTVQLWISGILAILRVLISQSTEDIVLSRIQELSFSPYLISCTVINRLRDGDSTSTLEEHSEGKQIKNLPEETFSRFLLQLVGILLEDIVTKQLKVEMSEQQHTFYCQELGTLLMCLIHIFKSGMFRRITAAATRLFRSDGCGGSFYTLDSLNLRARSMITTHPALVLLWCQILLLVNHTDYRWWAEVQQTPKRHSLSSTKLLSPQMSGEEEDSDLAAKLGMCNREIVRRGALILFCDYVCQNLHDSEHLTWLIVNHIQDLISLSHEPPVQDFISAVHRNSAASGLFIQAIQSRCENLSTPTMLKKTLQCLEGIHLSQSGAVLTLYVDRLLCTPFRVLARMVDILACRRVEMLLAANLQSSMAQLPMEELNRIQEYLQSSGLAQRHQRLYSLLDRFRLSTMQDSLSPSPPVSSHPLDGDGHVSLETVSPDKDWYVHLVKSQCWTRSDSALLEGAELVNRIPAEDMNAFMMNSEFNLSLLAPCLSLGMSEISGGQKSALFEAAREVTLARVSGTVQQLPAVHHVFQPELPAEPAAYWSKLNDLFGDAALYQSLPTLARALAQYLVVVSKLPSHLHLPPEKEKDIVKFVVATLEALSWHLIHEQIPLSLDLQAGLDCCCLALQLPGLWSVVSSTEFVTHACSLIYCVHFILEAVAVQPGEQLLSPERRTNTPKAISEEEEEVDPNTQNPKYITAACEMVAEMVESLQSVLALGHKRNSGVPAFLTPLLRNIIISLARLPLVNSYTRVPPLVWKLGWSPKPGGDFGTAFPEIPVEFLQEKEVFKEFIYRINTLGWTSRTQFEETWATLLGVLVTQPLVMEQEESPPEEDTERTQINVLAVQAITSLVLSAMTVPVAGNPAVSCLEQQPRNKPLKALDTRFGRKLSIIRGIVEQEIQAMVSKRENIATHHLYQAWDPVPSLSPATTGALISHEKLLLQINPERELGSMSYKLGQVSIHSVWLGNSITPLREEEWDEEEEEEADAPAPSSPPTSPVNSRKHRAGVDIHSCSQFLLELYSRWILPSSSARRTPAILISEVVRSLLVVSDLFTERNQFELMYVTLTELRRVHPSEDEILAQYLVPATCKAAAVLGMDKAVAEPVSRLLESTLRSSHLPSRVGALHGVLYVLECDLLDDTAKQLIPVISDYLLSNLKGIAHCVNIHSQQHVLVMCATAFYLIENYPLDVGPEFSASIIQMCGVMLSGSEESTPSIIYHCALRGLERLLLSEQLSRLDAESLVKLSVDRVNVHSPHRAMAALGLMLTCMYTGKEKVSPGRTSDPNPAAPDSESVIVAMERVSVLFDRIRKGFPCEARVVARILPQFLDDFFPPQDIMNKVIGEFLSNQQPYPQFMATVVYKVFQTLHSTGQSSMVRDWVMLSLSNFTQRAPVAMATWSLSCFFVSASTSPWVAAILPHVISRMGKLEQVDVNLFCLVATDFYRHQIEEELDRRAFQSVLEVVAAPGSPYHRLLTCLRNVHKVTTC
Pf apPOL inh: Pf-apPOL DNA polymerase inhibition; 210,000 tested, 0.25% active; AID 1794808; inhibition, % at 10 µM; Recombinant Pf-apPOL, molecular beacon fluorescence, 1.5 h
An asterisk follows results filed as active. Cut-off read from the data, not from the text of the source: active = inhibition above about 50%; inactive = the rest.

Screening O=C(CCCN1C(=O)c2ccccc2C1=O)Nc1ccc([N+](=O)[O-])cc1 returned mHTT-CaM PPI inh 2.1 and Pf apPOL inh 6.2.
Screening Cc1nc2ncccn2c1-c1csc(NCc2ccccc2)n1 returned mHTT-CaM PPI inh 7.0 and Pf apPOL inh -1.7.
`O=S(=O)(Cc1ccccc1)Nc1nc2ccccc2s1` gave mHTT-CaM PPI inh 0.0 and Pf apPOL inh 2.7.
CC1CCN(C(=O)c2ccc(SCc3ccccn3)c([N+](=O)[O-])c2)CC1 was read as mHTT-CaM PPI inh 16.0 and Pf apPOL inh 0.9.
For O=C(NCCN1CCOCC1)C1CCc2sc(C(=O)N3CCOCC3)cc2C1 (stereo not drawn) the results were mHTT-CaM PPI inh 0.9 and Pf apPOL inh -3.4.
Cc1cc(N2C(=O)c3ccc(C(=O)N4CC=C(c5ccccc5)CC4)cc3C2=O)no1 was read as mHTT-CaM PPI inh 51.0* and Pf apPOL inh -2.7.
For Cc1ccccc1NC(=O)c1cc(S(N)(=O)=O)ccc1Cl the results were mHTT-CaM PPI inh -2.5 and Pf apPOL inh -0.8.
For Cn1cc(CN2CCC(C(=O)NCc3ccco3)CC2)c2cc(Cl)ccc21 the results were mHTT-CaM PPI inh 24.9 and Pf apPOL inh -3.0.
Screening CN(C)c1ccc(/C=C2\N=C(c3cccc([N+](=O)[O-])c3)OC2=O)cc1 returned mHTT-CaM PPI inh -1.0 and Pf apPOL inh 96.8*.
For CC1(C)Oc2ccc(Br)cc2C2CC(c3cccs3)=NN21 (stereo not drawn) the results were mHTT-CaM PPI inh 59.0* and Pf apPOL inh -3.3.
For COc1ccc(-c2c3c(=O)n(C)c(=O)n(C)c3cn2-c2ccccc2C)cc1 the results were mHTT-CaM PPI inh 8.0 and Pf apPOL inh 54.3*.
Screening Cc1[nH]c2ccc(Br)cc2c(=O)c1CN1CCOCC1 returned mHTT-CaM PPI inh -0.8 and Pf apPOL inh -1.1.
O=C1NC2(CCN(Cc3ccccc3)CC2)N=C1c1cccc(F)c1 was read as mHTT-CaM PPI inh 15.6 and Pf apPOL inh -4.6.
Cc1cccc(Oc2c(C(F)(F)F)oc3c(CN4CC(C)OC(C)C4)c(O)ccc3c2=O)c1 (stereo not drawn) was read as mHTT-CaM PPI inh 3.0 and Pf apPOL inh -3.4.
`CC(=O)N1CCc2[nH]c3ccc(C(=O)N4CCN(Cc5ccccc5)CC4)cc3c2C1` gave mHTT-CaM PPI inh 38.4 and Pf apPOL inh -0.4.
`Cc1ccccc1CN1C(=O)C(=O)c2cc(Cl)ccc21` gave mHTT-CaM PPI inh 51.0* and Pf apPOL inh -4.9.
COc1cccc(C(=O)N2CCN(c3ccc(-c4ccccn4)nn3)CC2)c1OC was read as mHTT-CaM PPI inh 100.1* and Pf apPOL inh -3.5.
`O=C(Cc1csc(NC(=O)c2cnccn2)n1)NCCOc1ccc(F)cc1` gave mHTT-CaM PPI inh -1.8 and Pf apPOL inh -4.0.
Screening NC1CSCC1O (stereo not drawn) returned mHTT-CaM PPI inh 3.4 and Pf apPOL inh -0.4.
Screening COc1ccc(CNCc2ccc(C)cc2C)c(OC)c1 returned mHTT-CaM PPI inh -2.5 and Pf apPOL inh -1.7.
COc1ccc(-c2c3c(=O)n(C)c(=O)n(C)c3cn2-c2cc(C)c(C)cc2N)cc1 was read as mHTT-CaM PPI inh 50.0 and Pf apPOL inh 67.5*.
For CCC(=O)Nc1ccc(NC(=O)c2ccc(OC(C)C)cc2)cc1 the results were mHTT-CaM PPI inh -1.4 and Pf apPOL inh -7.6.
O=C(O)c1ccc(C2Nc3ccc(I)cc3C3C=CCC32)cc1 (stereo not drawn) was read as mHTT-CaM PPI inh 97.0* and Pf apPOL inh 5.8.
`COc1ccc(C(=O)N2CCC(n3c(-c4ccoc4)nc4cccnc43)C2)cc1F` (stereo not drawn) gave mHTT-CaM PPI inh 63.4* and Pf apPOL inh 4.1.
Screening Cc1ccc(NC(=O)COc2cc(C)nc(N3CCCCC3)n2)cc1 returned mHTT-CaM PPI inh -5.2 and Pf apPOL inh 0.5.
Screening CC1=C(C(=O)Nc2cccc(C(F)(F)F)c2)C(c2ccc(N(C)C)cc2)C2=C(CCCC2=O)N1 (stereo not drawn) returned mHTT-CaM PPI inh 57.0* and Pf apPOL inh -3.3.
`O=C(c1ccc(F)cc1)N1CCCC(c2ccnc(Nc3cccc(F)c3)n2)C1` (stereo not drawn) gave mHTT-CaM PPI inh 80.9* and Pf apPOL inh 0.4.
For COc1cccc(C2=NC(C)(C(C)C)NC(c3ccccc3O)C2)c1 (stereo not drawn) the results were mHTT-CaM PPI inh 70.0* and Pf apPOL inh -1.1.
Screening O=C1C(=Cc2ccc(-c3ccccc3[N+](=O)[O-])o2)C(=O)c2ccccc21 returned mHTT-CaM PPI inh 6.0 and Pf apPOL inh -2.6.
For Oc1ccccc1N=Cc1ccc(Cl)cc1Cl the results were mHTT-CaM PPI inh 6.0 and Pf apPOL inh 35.3.
CCN1CCN(c2ncc3c(n2)CCN(Cc2cccc(F)c2F)C3)CC1 was read as mHTT-CaM PPI inh 32.0 and Pf apPOL inh 5.0.
Screening Cn1cc(-c2nc(C(=O)NCc3ccccc3)cs2)c2cccnc21 returned mHTT-CaM PPI inh 45.9 and Pf apPOL inh -1.4.
COCCCNC(=O)C1CCN(Cc2cc3ccccc3n2Cc2ccccc2C)CC1 was read as mHTT-CaM PPI inh 63.9* and Pf apPOL inh 1.8.
`COc1ccc(-c2cc(C(=O)Nc3ccc(F)cc3)sn2)cc1` gave mHTT-CaM PPI inh -7.8 and Pf apPOL inh -3.5.
CN1c2ccccc2C(C)(C)C12C=Cc1cc(Br)cc(Br)c1O2 (stereo not drawn) was read as mHTT-CaM PPI inh -8.9.
COc1cc(C2C(C#N)=C(N)Oc3c2[nH]c(=O)[nH]c3=O)cc(OC)c1OC (stereo not drawn) was read as mHTT-CaM PPI inh -4.0 and Pf apPOL inh 97.0*.
CCOc1ccc(-n2nnnc2CN2CCN(C(=O)C(CC)c3ccccc3)CC2)cc1 (stereo not drawn) was read as mHTT-CaM PPI inh 1.8 and Pf apPOL inh -4.2.
Cc1ccc(S(=O)(=O)N2CCc3ccc(NC(=O)c4ccccc4F)cc3C2)cc1 was read as mHTT-CaM PPI inh -7.2 and Pf apPOL inh -3.4.
`CN(C)CCNC(=O)c1ccccc1CN1C(=O)C2CCCN2C(=O)c2ccccc21` (stereo not drawn) gave mHTT-CaM PPI inh -8.6 and Pf apPOL inh -3.3.
For CC1CCN(C(=O)C2CCN(c3cncnc3N(C)C)CC2)CC1 the results were mHTT-CaM PPI inh -2.0 and Pf apPOL inh -3.8.
`CCN(CC)Cc1c(O)ccc2c1OC(=Cc1cccc(Cl)c1)C2=O` gave mHTT-CaM PPI inh 53.3* and Pf apPOL inh -2.2.
CC1(C)CC(=O)C2=C(C1)N=C1c3ccccc3C(=O)C1C2c1ccc(Br)cc1 (stereo not drawn) was read as mHTT-CaM PPI inh 65.0* and Pf apPOL inh -1.8.
`Cc1cc(NS(=O)(=O)c2ccc(NC(=O)c3c(-c4ccccc4Cl)noc3C)cc2)no1` gave Pf apPOL inh -8.0.

Bioassay records (PubChem)
